In experiment [1] the test system is Human papillomavirus type 1a protein E7 (residues 44-93). Briefly: small molecules binding HPV E7 44-93 – biochemical, small-molecule microarray, residues 44-93, 635 nm fluorescence, primary screen (AID 1108).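 Further: E7 fragment applied at 1 µg/mL in TBST for 1 h at 4 C; score combines spot fluorescence with its signal to noise ratio.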 As to conditions: fluorescence 635 nm, higher = more signal.
A short description of experiment [2]: hepatitis C replication reporter changes, two-sided – Huh7 cells, luciferase reporter, HCV replication inhibitor project, primary screen (AID 1109).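 Further: huh7 hepatoma cells harbouring a luciferase neomycin HCV replicon reporter; luciferase luminescence as measure of HCV replicon replication; test concentration not given here.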 As to conditions: Huh7 HCV replicon luciferase reporter, 48 h; higher = more signal.
Experiment [3] has as its target Left-right determination factor 2 (Homo sapiens) (UniProt O00292). Briefly: small molecules binding LEFTY2 protein – biochemical, small-molecule microarray, 635 nm fluorescence scan, primary screen (AID 1110). As to conditions: higher = more signal.
Experiment [4] concerns the target Calmodulin-1 (Homo sapiens) (UniProt P0DP23). In words: small molecules binding calmodulin-1 with EGTA – biochemical, small-molecule microarray, Cy5-labelled CALM1, profiling panel (AID 1111).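 Further: labelled calmodulin applied in Tris saline Tween buffer holding calcium plus EGTA and DTT.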 Conditions: Cy5-CALM1 binding fluorescence, higher = more signal.
For experiment [5] the target is unchanged. In words: small molecules binding Ca-loaded calmodulin-1 – biochemical, small-molecule microarray, Cy5-labelled CALM1, plus calcium, artefact control for SMM control-protein annotation, profiling panel (AID 1112).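 Further: score merges spot fluorescence with signal to noise from triplicate slides.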 As to conditions: Cy5-CALM1 binding fluorescence, higher = more signal.
The nature of experiment [6]: probe aWnt5a binding to arrayed compounds – biochemical, biotinylated probe, 635/667 nm fluorescence, primary screen (AID 1113).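 Further: score merges 667 nm fluorescence intensity with signal-to-noise per printed feature.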 Conditions: small-molecule microarray, higher = more signal.
Experiment [7] can be described thus: probe aShh binding to arrayed compounds – biochemical, biotinylated probe, 635/667 nm fluorescence, primary screen (AID 1114).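 Further: probe is biotin-labelled aShh protein from a stem cell growth factor screen; measures binding of labelled protein to compounds printed on the slide; score merges feature fluorescence at 667 nm with signal-to-noise.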 As to conditions: small-molecule microarray, higher = more signal.
The nature of experiment [8]: probe aNog binding to arrayed compounds – biochemical, biotinylated probe, 635/667 nm fluorescence, primary screen (AID 1115).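 Further: probe is biotinylated aNog protein used at 0.15 µg/mL for 1 h at 4 C; z-score combines 667 nm fluorescence of each spot with its signal to noise.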 Conditions: small-molecule microarray, higher = more signal.
In experiment [9] the target is Torsin-1A-interacting protein 1 (Homo sapiens) (UniProt Q5JTV8). Briefly: compound microarray binding of lysate hLAP1 – cell lysate, small-molecule microarray, COS7 lysate, 635/667 nm fluorescence, primary screen (AID 1116). Conditions: 635 nm fluorescence, higher = more signal.
Sequence of Torsin-1A-interacting protein 1 (Homo sapiens) (Q5JTV8 whole entry, looked up): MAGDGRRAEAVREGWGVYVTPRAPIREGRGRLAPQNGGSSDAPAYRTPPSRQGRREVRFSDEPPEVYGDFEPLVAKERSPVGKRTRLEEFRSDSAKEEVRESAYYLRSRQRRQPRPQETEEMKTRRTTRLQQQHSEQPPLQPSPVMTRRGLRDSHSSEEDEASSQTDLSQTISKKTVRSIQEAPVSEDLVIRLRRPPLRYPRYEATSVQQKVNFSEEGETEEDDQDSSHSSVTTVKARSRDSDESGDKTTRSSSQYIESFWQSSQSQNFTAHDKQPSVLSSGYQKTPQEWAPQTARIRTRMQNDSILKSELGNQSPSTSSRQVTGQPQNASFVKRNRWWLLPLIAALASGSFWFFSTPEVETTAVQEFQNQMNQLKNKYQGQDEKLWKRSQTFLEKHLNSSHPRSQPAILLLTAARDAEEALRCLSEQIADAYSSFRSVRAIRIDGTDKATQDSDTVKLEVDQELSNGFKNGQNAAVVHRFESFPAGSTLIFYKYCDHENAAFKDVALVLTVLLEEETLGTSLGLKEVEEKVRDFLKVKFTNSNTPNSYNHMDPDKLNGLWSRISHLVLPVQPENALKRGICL
Experiment [10] deals with Alpha-bungarotoxin (Bungarus multicinctus) (UniProt P60615). In words: compounds binding labelled alpha-BTX control protein – biochemical, small-molecule microarray, Alexa647 label, 635/667 nm fluorescence, artefact control for SMM control protein annotation, profiling panel (AID 1117). Conditions: alpha-BTX-A647 binding fluorescence, higher = more signal.
Sequence of Alpha-bungarotoxin (Bungarus multicinctus) (P60615 whole entry, looked up): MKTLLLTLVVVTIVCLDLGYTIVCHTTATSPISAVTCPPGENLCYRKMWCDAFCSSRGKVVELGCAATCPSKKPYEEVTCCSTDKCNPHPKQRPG

Sequence of Left-right determination factor 2 (Homo sapiens) (O00292 whole entry, looked up): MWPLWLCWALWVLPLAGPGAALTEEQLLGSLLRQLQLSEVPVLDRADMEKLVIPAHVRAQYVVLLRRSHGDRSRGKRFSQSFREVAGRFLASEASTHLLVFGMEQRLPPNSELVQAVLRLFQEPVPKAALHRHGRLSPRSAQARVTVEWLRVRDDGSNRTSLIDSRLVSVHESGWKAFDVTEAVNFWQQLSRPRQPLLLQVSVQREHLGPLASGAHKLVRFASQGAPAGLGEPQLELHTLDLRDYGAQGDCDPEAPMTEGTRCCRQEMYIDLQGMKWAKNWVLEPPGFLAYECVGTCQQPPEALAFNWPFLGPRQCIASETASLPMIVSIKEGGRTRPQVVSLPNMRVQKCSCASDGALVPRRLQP

Take `CO[C@H]1COC(=O)[C@@H](C)COC(=O)[C@@H](OCc2ccccc2)C=C[C@@H]1C`: the composite z-score was -0.193 in experiment [1]; 0.281 in experiment [3]; 0.0243 in experiment [4]; -0.642 in [5]; -0.0346 in experiment [6]; -0.276 in experiment [7]. Also, the composite z-score in experiment [8] is -0.37; in experiment [9] it was -0.0153; in [10], -0.807. For the same compound, in [2], the z-score is -1.38.
With `COCOc1ccc(Br)cc1C(=O)[C@@H]1O[C@H]1c1cccc(OC)c1`, the composite z-score in experiment [1] was -0.392; in experiment [3] it was 0.377; in experiment [4], -0.213; in experiment [5], -0.187; in [6] it was -0.148; in [7], -0.136. For the same compound, the results for the composite z-score in [8], in experiment [9] and in experiment [10] were -0.0428, 0.616 and 0.187, respectively. The z-score in experiment [2] is -3.74.
As for `C#CCCCON=C1C[C@@H](O)[C@@H](O)[C@@H]2[C@@H]3C(=O)N(CCC(=O)OCC)C(=O)[C@@H]3CC[C@H]12`, the composite z-score in experiment [1] was 0.0844; in experiment [3], 0.387; in experiment [4], 1.16; in experiment [5], 0.221; in [6] it was -0.13; in experiment [7], 0.172. In addition, the figures for the composite z-score in experiment [8], in experiment [9] and in [10] were -0.253, 0.544 and 0.401, respectively. In experiment [2], this compound had a z-score of 0.283.
`COc1ccc(O[C@H]2C=C[C@@H](c3ccccc3)O[C@@H]2CON=C(C)CCC(=O)OC[C@H]2O[C@H](c3ccccc3)C=C[C@@H]2Oc2ccc(OC)cc2)cc1`: the composite z-score is -1.52 in experiment [1]; -1.08 in [3]; -0.63 in experiment [4]; -0.702 in experiment [5]; -0.176 in [6]; -0.276 in experiment [7]. For the same compound, the values for the composite z-score in experiment [8], in [9] and in experiment [10] were 0.646, -1.17 and -0.792, respectively. Moreover, the z-score in [2] is -1.15.
As for `COC(=O)CC=C[C@@H](C)[C@@H](C=NO[C@@H]1O[C@H](COC(C)=O)[C@@H](OC(C)=O)[C@H](OC(C)=O)[C@H]1OC(C)=O)NS(=O)(=O)c1ccc(C)cc1`, the composite z-score in experiment [1] was -0.296; in experiment [3], 0.599; in experiment [4] it was -0.881; in experiment [5], -1.69; in experiment [6], -0.124; in experiment [7] it was -0.221. Also, the composite z-score in experiment [8] was -0.158; in [9] it was -0.441; in experiment [10] it was -1. Also, the z-score in [2] is -0.594.
In the case of `CO[C@H]1COC(=O)[C@@H](Cc2ccccc2)NC(=O)[C@@H](C)COC(=O)CCC[C@@H]1C`, the composite z-score in experiment [1] was -0.573; in experiment [3] it was 0.455; in experiment [4], -0.273; in experiment [5], -0.679; in experiment [6], -0.0478; in experiment [7], 0.0278. For the same compound, the composite z-score in experiment [8] is -0.412; in experiment [9] it was 0.29; in experiment [10], 0.273. Besides, in experiment [2], the z-score was -2.38.
As to `C#CCCCON=C1C[C@@H](O)[C@@H](O)[C@@H]2[C@@H]3C(=O)N(Cc4ccccc4)C(=O)[C@@H]3CC[C@@H]12`, the composite z-score in experiment [1] is 0.0417; in experiment [3] it was 0.26; in [4] it was -0.274; in experiment [5] it was -0.0051; in experiment [6], -0.0236; in [7], -0.253. Further, the composite z-score in experiment [8] was -0.133; in [9] it was -0.194; in experiment [10], -0.221. This compound also gave a z-score in [2] of 0.858.
As to `C[C@@H]1CC[C@H]2C(=O)O[C@@H](Cc3ccccc3)CN2[C@H]1c1ccc(Br)cc1`, the composite z-score in experiment [1] was 0.712; in experiment [3], 0.276; in [4], 0.134; in experiment [5], 0.216; in experiment [6] it was -0.118; in experiment [7], -0.221. In addition, the composite z-score in [8] is -0.158; in experiment [9], 0.579; in [10], 0.198. Further, the z-score in experiment [2] was determined as 0.166.
Regarding `CO[C@H]1COC(=O)CC=C[C@@H](C)[C@H](OC)COC(=O)CCC[C@@H]1C`, the composite z-score is -1.16 in experiment [1]; 0.797 in experiment [3]; -1.03 in experiment [4]; -1.29 in [5]; -0.0751 in experiment [6]; -0.0709 in experiment [7]. Besides, the composite z-score in experiment [8] is -0.238; in [9], 0.389; in experiment [10], -0.069. Further, the z-score in experiment [2] was -1.3.
Regarding `CON=Cc1ccc(C(=O)N2[C@H](c3ccc(C)cc3)[C@@H](C)CC[C@H]2C(=O)OC)cc1`, the composite z-score in [1] was 1.25; in experiment [3] it was -0.203; in experiment [4], -0.129; in [5], -0.121; in experiment [6], -0.0044; in experiment [7], 0.0684. Further, the composite z-score is -0.0503 in [8], -0.0018 in [9] and 0.449 in experiment [10]. Besides, in experiment [2], the z-score was -1.33.
`CO[C@@H]1COC(=O)[C@H](CCSC)NC(=O)CC=C[C@@H](C)COC(=O)[C@H](C)NC(=O)CC=C[C@H]1C`: the composite z-score is 0.677 in experiment [1]; 1.19 in experiment [3]; -0.886 in [4]; -1.04 in experiment [5]; -0.0179 in experiment [6]; -0.221 in [7]. The composite z-score in experiment [8] was -0.0604; in experiment [9], -0.185; in experiment [10], -0.155. In addition, the z-score in experiment [2] was -0.62.
As to `Cc1ccc(S(=O)(=O)OC[C@H]2CN3[C@H](c4ccc(Br)cc4)[C@@H](C)CC[C@H]3C(=O)O2)cc1`, the composite z-score in experiment [1] was 0.226; in [3] it was 0.119; in experiment [4] it was 0.946; in experiment [5] it was -0.265; in experiment [6], -0.0462; in [7], 0.0141. Besides, the results for the composite z-score in experiment [8], in experiment [9] and in experiment [10] were -0.12, 0.0859 and 0.934, respectively. In addition, the z-score in experiment [2] was -1.02.
Regarding `CON=C[C@@H](C)[C@H](OCc1ccccc1)C(C)C`, the composite z-score was -0.933 in [1]; 0.418 in [3]; -0.442 in [4]; -0.418 in experiment [5]; -0.0882 in [6]; -0.419 in experiment [7]. In addition, the composite z-score in experiment [8] was -0.204; in experiment [9], 1.15; in [10], -0.11. For the same compound, the z-score in [2] is -0.131.
In the case of `C[C@@H](c1ccccc1)N1C(=O)[C@H]2[C@H]3[C@H](O)[C@H](O)CC(=O)[C@H]3CC[C@H]2C1=O`, the composite z-score in experiment [1] is 0.295; in experiment [3], 0.461; in [4], 0.364; in experiment [5], -0.255; in experiment [6], -0.154; in experiment [7], -0.206. Also, the results for the composite z-score in [8], in [9] and in experiment [10] were -0.026, -0.0326 and -0.0931, respectively. Also, in experiment [2], the z-score is -0.127.
With `CCO[C@H](c1cc(OC)cc([N+](=O)[O-])c1OC)[C@H](C)C=CCC(=O)OC`, the composite z-score was -0.679 in experiment [1]; 0.46 in experiment [3]; -0.432 in experiment [4]; -1.36 in experiment [5]; -0.248 in experiment [6]; -0.214 in [7]. Further, the composite z-score is -0.0278 in experiment [8], 0.11 in experiment [9] and -0.0356 in experiment [10]. The compound also came in with a z-score in experiment [2] of 0.265.
With `CCOC(=O)[C@H](CC(C)C)NC(=O)CCC1CC(OC(=O)NCc2cccc3ccccc23)CC2(CCCC(COC(=O)NCCOC)O2)O1` (stereo not given in full), the composite z-score is 1.34 in experiment [1]; 0.629 in experiment [3]; -0.24 in experiment [4]; -0.418 in [5]; -0.116 in [6]; -0.128 in experiment [7]. The composite z-score in experiment [8] was -0.0653; in experiment [9] it was 0.481; in [10] it was 0.0702. For the same compound, the z-score in [2] came out at 0.339.
For `CC(C)=NOC[C@@H](C)[C@H](OCc1ccccc1)C(C)C`, the composite z-score was -1.19 in experiment [1]; -0.0001 in experiment [3]; -0.211 in experiment [4]; -0.285 in [5]; -0.0758 in [6]; -0.0709 in [7]. Moreover, the figures for the composite z-score in experiment [8], in experiment [9] and in [10] were -0.402, -0.368 and 0.213, respectively. The z-score in experiment [2] was -0.801.

The values above are taken from PubChem BioAssay.
